Assay [1] in a line: Quantitative High-Throughput drug screen in 47 multiple myeloma cell lines against the NCATS MIPE library collection: KMS28PE_JCRB cell viability assay (AID 1918983). Further: nearly all actives have a fitted effect of over 35% in size. The method, boiled down: (§1)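 Plated at 500 cells per well, myeloma lines received MIPE 4.0 compounds by pin tool. Following 48 h culture at 37 °C, CellTiter-Glo luminescence gave viability relative to DMSO and media-only controls.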

Assay [2] is described as follows: Quantitative High-Throughput drug screen in 47 multiple myeloma cell lines against the NCATS MIPE library collection: L363_DSMZ cell viability assay (AID 1918984). Further: nearly all actives have a fitted effect of over 40% in size. The procedure, abridged:
as §1

Assay [3] is described as follows: Quantitative High-Throughput drug screen in 47 multiple myeloma cell lines against the NCATS MIPE library collection: KMS34_JCRB cell viability assay (AID 1918985). Further: nearly all actives have a fitted effect of over 40% in size. The method, boiled down:
as §1

A short description of assay [4]: Quantitative High-Throughput drug screen in 47 multiple myeloma cell lines against the NCATS MIPE library collection: OPM1_PLB cell viability assay (AID 1918989). Further: nearly all actives have a fitted effect of over 40% in size. The method, boiled down:
as §1

A short description of assay [5]: Quantitative High-Throughput drug screen in 47 multiple myeloma cell lines against the NCATS MIPE library collection: XG6_PLB cell viability assay (AID 1919865). Further: nearly all actives have a fitted effect of over 40% in size. The method, boiled down:
as §1

The nature of assay [6]: Quantitative High-Throughput drug screen in 47 multiple myeloma cell lines against the NCATS MIPE library collection: OCIMY7_PLB cell viability assay (AID 1918987). Further: nearly all actives have a fitted effect of over 65% in size. As to conditions: OCI-MY7 myeloma viability, CellTiter-Glo ATP, 48 h; viability (% of DMSO): at 45.8 µM (top of the series). The procedure, abridged: as §1
On the technique in general: ATP-based viability assays read luminescence as a measure of living cells.

The nature of assay [7]: Quantitative High-Throughput drug screen in 47 multiple myeloma cell lines against the NCATS MIPE library collection: OCIMY5_PLB cell viability assay (AID 1918988). Further: nearly all actives have a fitted effect of over 65% in size. The procedure, abridged:
as §1

The nature of assay [8]: Quantitative High-Throughput drug screen in 47 multiple myeloma cell lines against the NCATS MIPE library collection: U266_ATCC cell viability assay (AID 1919864). Further: nearly all actives have a fitted effect of over 35% in size. The method, boiled down: as §1
A short description of assay [9]: Quantitative High-Throughput drug screen in 47 multiple myeloma cell lines against the NCATS MIPE library collection: SKMM1_PLB cell viability assay (AID 1919863). Further: nearly all actives have a fitted effect of over 35% in size. To be noted: SKMM1 myeloma viability, CellTiter-Glo ATP, 48 h; viability: active compounds read low. The procedure, abridged:
as §1

Each structure is given as a SMILES string. Results filed as inconclusive are left out. A number with no mark means an inactive call. Activity calls are given as the source filed them. The call rests on the fitted dose curve; in most records, active means well fitted cell-killing curve with a large enough effect; inconclusive means small, poorly fitted or top-dose-only effect, or effect the other way; inactive means no such curve, though single readings can be large or run the other way.
Potency means the concentration at half of the fitted maximal effect.

Take `C[C@H]1O[C@H](O[C@H]2[C@H](O)[C@@H](O)[C@@H](O[C@H]3[C@H](O)[C@@H](O)C(O)O[C@H]3CO)O[C@H]2CO)[C@H](O)[C@@H](O)[C@H]1N[C@H]1C=C(CO)[C@@H](O)[C@H](O)[C@@H]1O` (some centres undefined): the Potency entry in assay [1], in assay [3], in assay [4] and in assay [5] was “inactive” throughout. In assay [2], the Potency is 20.9 µM (active).

As for `C[C@H](NCc1ccc2c(c1)nc(NC(=O)c1ccc(-c3cn[nH]c3)s1)n2CCc1ccccc1)C(C)(C)C`, the Potency in [1] is 2.35 µM (active); in [2], 0.469 µM (active); in assay [3], 1.05 µM (active); in assay [6], 0.418 µM (active); in [7], 0.833 µM (active); in assay [4], 1.18 µM (active). The Potency in assay [8] is 1.48 µM (active); in assay [5], 0.935 µM (active).

Turning to `COc1ccc(Nc2cc(-c3cnc(N)nc3)nc(N3CCOCC3)n2)cn1`, the Potency in [1] is 0.833 µM (active); in [2], 0.526 µM (active); in [6], 1.05 µM (active); in [7], 11.8 µM (active); in assay [4] it was 3.72 µM (active); in [9] it was 0.235 µM (active). For the same compound, the Potency is 11.8 µM (active) in assay [8] and 3.72 µM (active) in assay [5].

Regarding `CCCCCCCCCCCC(CC1OC(=O)C1CCCCCC)OC(=O)C(CC(C)C)NC=O` (centres undefined), the Potency in assay [1] was 26.4 µM (active); in assay [7] it was 18.7 µM (active); in assay [9], 16.6 µM (active). The Potency entry in assay [2], in [3], in [4] and in [8] was “inactive” in each case.

For `c1ccc(CNc2nc(NCc3ccccc3)c3ccccc3n2)cc1`, the Potency in assay [1] was 23.5 µM (active); in assay [2] it was 5.26 µM (active); in assay [6], 4.69 µM (active); in assay [7] it was 20.9 µM (active); in assay [4] it was 7.43 µM (active); in assay [9] it was 29.6 µM (active). Also, the Potency was 14.8 µM (active) in assay [8] and 8.33 µM (active) in assay [5].

For the compound `CC(C)NC[C@@H](C(=O)N1CCN(c2ncnc3c2[C@H](C)C[C@H]3O)CC1)c1ccc(Cl)cc1`, the Potency was 1.48 µM (active) in assay [1]; 0.0372 µM (active) in assay [2]; 14.8 µM (active) in [3]; 1.66 µM (active) in assay [7]; 0.372 µM (active) in [4]; 10.5 µM (active) in [9]. Besides, the Potency in [5] was 1.66 µM (active).

Consider `CCS(=O)(=O)Nc1ccc2[nH]c(O)c(C(=Nc3ccc(CN4CCCCC4)cc3)c3ccccc3)c2c1`, for which the Potency in assay [1] was 1.05 µM (active); in [2], 0.0526 µM (active); in assay [3], 0.935 µM (active); in [6] it was 0.0662 µM (active); in assay [7], 2.09 µM (active); in [4], 0.332 µM (active). Further, the Potency in [8] was 5.9 µM (active); in assay [5] it was 3.32 µM (active).

For `C=C1C(=O)O[C@H]2[C@@H]1CCC(C)=CCC[C@@]1(C)O[C@@H]21`, the Potency in assay [1] was 7.43 µM (active); in assay [2], 9.35 µM (active); in assay [6], 0.526 µM (active); in [7], 4.18 µM (active); in assay [4] it was 4.69 µM (active); in assay [9] it was 16.6 µM (active). Further, the Potency is 6.62 µM (active) in [8] and 5.9 µM (active) in assay [5].

On to `CC(=O)O[C@]1(C(C)=O)CC[C@H]2[C@@H]3C=C(C)C4=CC(=O)CC[C@]4(C)[C@@H]3CC[C@@]21C`, for which the Potency result in assay [1] and in [3] was “inactive” each time. In addition, the Potency in [2] was 9.35 µM (active); in assay [8], 8.33 µM (active).

On to `O=C1NC(=O)C(=Cc2ccc3nccc(-c4ccncc4)c3c2)S1`, for which the Potency was 0.372 µM (active) in assay [1]; 0.0469 µM (active) in assay [2]; 0.296 µM (active) in [3]; 0.0662 µM (active) in assay [6]; 0.526 µM (active) in assay [7]; 0.0743 µM (active) in [4]. Further, the Potency in [9] was 0.59 µM (active); in assay [5], 0.0833 µM (active).

As for `CN(C)c1ccc(C(=O)NCCCCCCC(=O)NO)cc1`, the Potency in [1] was 0.935 µM (active); in assay [2], 0.0833 µM (active); in assay [3], 0.662 µM (active); in [6], 0.59 µM (active); in [7], 0.469 µM (active); in assay [4] it was 0.296 µM (active). The values for the Potency in assay [9], in assay [8] and in [5] were 1.48 µM (active), 1.18 µM (active) and 1.87 µM (active), respectively.

With `C=Cc1c(C)c2cc3nc(cc4[nH]c(cc5nc(cc1[nH]2)C(C)=C5CCC(=O)O)c(CCC(=O)OC)c4C)[C@@]1(C)C3=CC=C(C(=O)OC)[C@H]1C(=O)OC`, the Potency is 0.743 µM (active) in assay [1]; 0.526 µM (active) in [2]; 0.743 µM (active) in [3]; 0.662 µM (active) in [6]; 0.0418 µM (active) in [7]; 0.372 µM (active) in assay [4]. In addition, the Potency in assay [9] was 0.743 µM (active); in assay [5], 0.0332 µM (active).

Regarding `Oc1ccc([C@@H]2Oc3ccc(O)cc3[C@@H]3CCC[C@@H]32)cc1`, the Potency in [1] was 23.5 µM (active); in assay [6] it was 1.18 µM (active); in assay [7] it was 14.8 µM (active); in assay [4], 16.6 µM (active); in [9] it was 10.5 µM (active). Besides, the Potency entry in assay [2] is “inactive”.

Take `c1cc(N[C@@H]2CCNC2)nc(-c2cnc3ccc(-c4cn[nH]c4)cn23)c1`: the Potency in [1] was 16.6 µM (active); in assay [2], 7.43 µM (active); in [6] it was 7.43 µM (active); in assay [7] it was 13.2 µM (active); in assay [4], 16.6 µM (active); in assay [9] it was 26.4 µM (active). For the same compound, the Potency in [5] is 2.64 µM (active).

For `CCOC(=O)C1=C(C)NC(=S)NC1c1cccc(O)c1` (centres undefined), the Potency in [1] is 0.0833 µM (active); in assay [3], 0.0833 µM (active); in assay [6], 0.105 µM (active); in [7], 0.0235 µM (active); in assay [4], 0.0296 µM (active); in assay [9] it was 0.0526 µM (active). Also, the Potency in [5] was 0.0296 µM (active). The Potency entry in assay [8] was “inactive”.

`Cc1coc2c1C(=O)C(=O)c1c-2ccc2c(C)cccc12`: the Potency was 8.33 µM (active) in assay [1]; 0.166 µM (active) in [3]; 5.9 µM (active) in [6]; 14.8 µM (active) in assay [7]; 2.96 µM (active) in assay [4]; 14.8 µM (active) in assay [9]. Further, the Potency in [8] is 20.9 µM (active).

As to `Cc1ccc([N+](=O)[O-])cc1S(=O)(=O)N(C)N=Cc1cnc2ccc(Br)cn12`, the Potency is 0.0418 µM (active) in assay [1]; 0.0148 µM (active) in [3]; 0.0187 µM (active) in assay [7]; 0.0083 µM (active) in assay [4]; 0.0526 µM (active) in [9]; 0.0209 µM (active) in assay [8].

In the case of `N#CC(=C(O)c1ccc(Cl)cc1Cl)c1nc2cc(Cl)ccc2c(=O)[nH]1`, the Potency entry in assay [1], in assay [2], in [6], in assay [4] and in [8] was “inactive” each time.

As for `O=C(Nc1cc2cc[nH]c2cn1)c1ccccc1`, the Potency in assay [1] is 11.8 µM (active); in [2], 6.62 µM (active); in [7], 5.26 µM (active); in assay [4] it was 14.8 µM (active); in [9] it was 11.8 µM (active); in assay [8], 11.8 µM (active). Further, the Potency in [5] was 16.6 µM (active).

(Values after PubChem BioAssay (NCATS).)
